Compounds with a hit are over-represented: about 1.4% of the library has one in this group of screens.
APOBEC3G inh: APOBEC3G (human) deaminase inhibition. Q9HC16. recombinant A3G, ssDNA deamination FAM/TAMRA fluorescence. inhibition, % at 20 µM. actives 0.28% (n = 330,000). AID 493012;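 active means inhibition of at least 40% at 20 µM, with no more than 30% in the related APOBEC3A deaminase screen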;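 further: plate controls were DMSO wells with A3G for no effect and wells lacking A3G enzyme for full effect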
Target sequence (Q9HC16 whole entry, looked up): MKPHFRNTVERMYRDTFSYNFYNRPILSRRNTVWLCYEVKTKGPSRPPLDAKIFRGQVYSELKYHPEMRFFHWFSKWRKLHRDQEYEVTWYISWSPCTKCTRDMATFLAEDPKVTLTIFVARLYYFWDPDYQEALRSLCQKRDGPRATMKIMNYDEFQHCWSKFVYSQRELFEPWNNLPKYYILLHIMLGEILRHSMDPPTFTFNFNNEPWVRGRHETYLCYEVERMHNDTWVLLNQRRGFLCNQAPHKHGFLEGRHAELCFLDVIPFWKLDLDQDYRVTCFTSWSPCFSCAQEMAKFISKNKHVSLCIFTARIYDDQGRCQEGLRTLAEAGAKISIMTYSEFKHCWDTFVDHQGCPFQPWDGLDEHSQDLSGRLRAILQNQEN
LANA-H2A inh: blocks KSHV LANA binding to histone H2A/H2B; Q9QR71; cell-free LANA-H2A/H2B peptide, fluorescence polarization; inhibition, % (no concentration beside the values); actives 0.6% (n = 320,000); in the data active means inhibition mostly above about 10%, no sharp cut-off; inactive means mostly below about 6.7%
APOBEC3A inh: blocks human APOBEC3A ssDNA deamination; inhibition, % at 20 µM; AID 493011; actives 0.41% (n = 330,000); recombinant A3A, FAM/TAMRA ssDNA deamination fluorescence; P31941;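 active means at least 40% inhibition at 20 µM here, with at most 30% in a related deaminase screen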;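 further: plate controls were A3A with DMSO for no effect and wells lacking A3A enzyme for full effect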
Target sequence (P31941 whole entry, looked up): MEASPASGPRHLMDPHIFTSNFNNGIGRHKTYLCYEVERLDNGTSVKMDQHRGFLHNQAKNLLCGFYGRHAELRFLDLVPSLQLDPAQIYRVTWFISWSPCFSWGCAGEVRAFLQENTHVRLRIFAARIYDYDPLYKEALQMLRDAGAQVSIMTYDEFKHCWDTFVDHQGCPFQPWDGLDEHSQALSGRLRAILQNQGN
HDAC3 inhib: human HDAC3 inhibition; O15379; recombinant HDAC3, fluorogenic peptide/trypsin coupled, fluorescence; inhibition, % at 8.3 µM; actives 0.15% (n = 320,000); AID 2718; in the data active means inhibition above about 26%, passing the limit was not always enough
* = called active by the depositor; ? = inconclusive; / = no result given; + = active, no number.

SMILES	APOBEC3G inh	LANA-H2A inh	APOBEC3A inh	HDAC3 inhib
CCCN=C1N(CC)C[C@@H]2[C@@H]3C(=O)N(Cc4ccccc4)C(=O)[C@@H]3[C@](Cc3ccccc3)(C(=O)OC)N12	6.1	/	4.7	/
Cc1cc2c(=O)oc(-c3ccc(F)cc3)nc2s1	-8.0	-1.1	1.4	7.6
CN(CCNC(=O)C1CCC(=O)N(Cc2ccc(Cl)cc2)C1)CCc1ccccc1 (stereo not given)	-6.1	-1.6	-3.2	7.5
COC(=O)[C@@]12CCCCN1[C@H](c1ccc(-c3cccc(Cl)c3)c(OC)c1)[C@@H]1C(=O)N(C)C(=O)[C@@H]12	-0.7	-0.2	-0.3	32.7*
Cc1cc(C(=O)NCC2CCCO2)n(-c2ccccc2)n1 (stereo not given)	-2.2	-0.9	1.6	3.4
O=C(NCCC1CCCCN1S(=O)(=O)c1ccccc1)C(=O)NCc1ccc(F)cc1 (stereo not given)	7.5	0.8	0.6	3.8
C[C@@H]1CN([C@@H](C)CO)C(=O)c2cc(NS(=O)(=O)c3cccs3)ccc2O[C@H]1CN(C)Cc1ccc(C(F)(F)F)cc1	0.8	-1.7	3.9	16.7
O=C1c2ccccc2C(=O)N1CCCSc1nc2ccccc2o1	-0.7	15.5*	3.1	3.9
CCN(Cc1ccncc1)Cc1nc(-c2ccc(C(=O)OC)cc2)no1	-1.9	9.6*	0.2	2.5
O=C(NC1CCC1)C1CCC(=O)N(Cc2cccc(F)c2)C1 (stereo not given)	-1.2	37.6*	-3.4	-7.2
O=C(CSC1=NCCS1)NC(c1ccccc1)c1ccccc1	2.6	4.0	2.2	?
Cc1nn(-c2ccccc2)c(Cl)c1C(=O)NCC1CCCO1 (stereo not given)	-2.0	23.7*	-1.3	1.8
Cc1nnsc1C(=O)Nc1cccc(Cl)c1	-1.0	24.6*	4.8	-1.6
O=C(CC(c1ccccc1)(c1ccccc1)c1ccccc1)N[C@@H](Cc1ccccc1)C(=O)O	-6.7	16.1*	-1.4	-1.1
Nc1nc(N(Cc2ccccc2)Cc2ccccc2)nc(C(F)(F)F)n1	-0.3	2.6	-1.7	13.9
COc1cccc(/C=C/C(=O)OCC(=O)c2ccc(C)c(C)c2)c1OC	-4.2	19.8*	-2.7	-7.3
COc1ccc(NC(=O)c2cccc(N3C(=O)c4ccc(C(=O)Nc5ccc(OC)c(O)c5)cc4C3=O)c2)cc1O	0.8	-2.4	3.4	2.4
Cc1cccc(CCNC(=O)c2cc(S(=O)(=O)N3CCCCC3)c[nH]2)c1	-8.9	-1.0	-4.3	-8.0
CCC(C)NC(=O)c1ccc(CN2CCc3ccccc3C2)cc1 (stereo not given)	-7.0	-2.6	-4.8	7.5
Cc1ccc2c(c1)-n1c(nc3ccccc3c1=O)C(Cc1ccc(O)cc1)NC2=O (stereo not given)	2.7	4.3	1.4	6.3
CCOC(=O)C1(Cc2ccccc2C(F)(F)F)CCN(CCCn2cccn2)CC1	-4.2	14.3*	3.0	1.1
O=C(CN1CCCC1)Nc1ccc(S(=O)(=O)N2CCCCC2)cc1	0.8	34.8*	1.5	0.3
O=c1c(-c2c(O)cc(O)c3c2O[C@H](c2ccc(O)cc2)CC3)c(-c2ccc(O)cc2)oc2cc(O)cc(O)c12	11.3	5.4	-0.5	2.8
O=C(c1ccccc1F)N1CCN(S(=O)(=O)c2ccc3c(c2)OCCO3)CC1	0.5	-4.6	-1.0	31.9*
C=CCC[C@H](Cc1ccc(F)cc1)C(=O)OC[C@@H](NC(=O)[C@@H](CC=C)CC(=O)N[C@@H](CO)Cc1ccccc1)C(C)(C)C	-9.5	-1.5	-2.1	31.6*
SMILES	APOBEC3G inh	LANA-H2A inh	APOBEC3A inh	HDAC3 inhib
O=C(CN1CCCCC1)Nc1ccc(S(=O)(=O)N2CCCCCC2)cc1	-5.3	-4.0	-2.2	4.0
CCn1c(CN2CCOCC2)nnc1SCC(=O)Nc1ccccc1C	2.2	127.1*	0.2	-2.5
CCn1cc(/C=N\NC(=O)c2ccc3c(c2)c(C)c(C)n3Cc2ccccc2)c(C)n1	2.8	0.9	19.5	10.0
CCC(CC)C(=O)NCc1ccc2c(c1)cc(C)n2C	-7.0	3.0	-3.2	0.8
N/C(=N\OC(=O)N1CCOCC1)c1ccc(Br)cc1	-4.9	1.6	-2.0	-0.4
O=C(Nc1ccccc1O)c1ccc(Cl)cc1	-5.7	3.2	-0.6	90.7*
CCCOc1ccc(C(=O)ON=C2CCN(C)CC2)cc1	-4.9	31.3*	-1.9	3.6
Cc1[nH]c(=O)nc(SCc2cccc(Cl)c2)c1C#N	-11.7	5.7	0.9	1.6
CC(C)CS(=O)(=O)C1=NN2C(=N)/C(=C\c3ccc(OC(=O)c4ccco4)cc3)C(=O)N=C2S1	-1.1	10.6	-1.7	17.4
Cc1cc(S(=O)(=O)N2CCN(CC(=O)NCCc3cccs3)CC2)ccc1Br	-2.9	+	-1.0	9.6
O=C(CC1SC(N2CCCCC2)=NC1=O)Nc1cccc(C(=O)O)c1 (stereo not given)	1.3	14.0*	1.1	-4.7
CCN(c1ccccc1)S(=O)(=O)c1ccc(OC)c(NC(=O)CN(C)C)c1	-2.8	94.0*	0.8	-2.3
O=C(Nc1ccccc1O)c1ccc([N+](=O)[O-])cc1	-0.5	1.2	-1.1	52.8*
Cn1cncc1C#Cc1ccc2c(=O)c3ccccc3oc2c1	-5.3	-1.6	2.1	-4.3
CC(=O)Nc1ccc(C(=O)OCCc2ccccc2)cc1	-1.2	14.7*	-0.7	5.4
O=C(CN1C(=O)C2CC=CCC2C1=O)Nc1nc(-c2ccc(F)c(F)c2)cs1 (stereo not given)	-3.8	-0.5	-4.1	-2.1
O=C(NC(Cc1ccccc1)C(=O)Oc1ccc2c(C(F)(F)F)cc(=O)oc2c1)OCc1ccccc1 (stereo not given)	/	175.1*	/	3.5
Cc1ccc(S(=O)(=O)NC2CCCCC2)cc1	-5.1	45.2*	2.0	-11.8
COc1ccc(C(=O)CN2CCN(S(=O)(=O)c3cccc([N+](=O)[O-])c3)CC2)cc1OC	11.9	0.1	-1.1	53.3*
COc1ccc(C(Cl)=C(c2ccc(OC)cc2)c2ccc(OC)cc2)cc1	2.5	38.6*	1.0	11.7
C[n+]1c2n(c3ccccc31)N=C(c1ccc(Cl)cc1)CS2	-2.2	1.9	-3.0	55.0*
Cc1ccc(C)c(N2CCN(C(=O)CCc3nc(-c4ccccc4Br)no3)CC2)c1	3.0	/	-2.4	/
O=C(Cc1ccc2c(c1)OCCO2)Nc1cc(Cl)ccc1N1CCOCC1	-1.6	/	2.8	/
Cc1nc2scc(C)n2c(=O)c1S(=O)(=O)N1CCN(c2ccc([N+](=O)[O-])cc2)CC1	-2.6	2.9	-2.9	0.2
CC1(C)C(c2cccs2)=[N+]([O-])C2(CCCCC/C2=N\O)N1O (stereo not given)	-5.5	13.1*	-7.3	10.3
CCN(CC)CCNC(=O)c1cn(CC)c2ccc(S(=O)(=O)N3CCOCC3)cc2c1=O	5.9	8.5*	2.4	2.1
O=C(CSc1ncn[nH]1)CSc1ncn[nH]1	-2.6	-1.4	4.7	37.0*
O=C(CSC1=NCCS1)NC(NC(=O)CSC1=NCCS1)c1ccccc1	-3.0	15.6*	-0.2	-8.9
